Only some compounds are listed: those with a hit (about 3% of all), similar ones and a draw of the others.
MITF TRPM1 HTS – increases MITF-driven TRPM1 promoter luciferase signal; AID 588334; SK-MEL-5 TRPM1-promoter luciferase, 24 h; % of positive control, neutral wells = 0; 300,000 tested, 0.75% active; activation, % at 12.5 µM;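 active means mean activation of at least 80% with every replicate also reaching 80%; inconclusive means mean reaches 80% but some replicate falls short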
Wnt act – Wnt/beta-catenin pathway activation; Wnt/beta-catenin reporter cell assay, activator, plate reader; activation, % at 9.35 µM; 300,000 tested, 1.2% active; AID 743398; in the data active means activation above about 30%, passing the limit was not always enough; inconclusive means no clear call, values can overlap the other calls
C2C12 statin – protects C2C12 myotubes from simvastatin toxicity | 330,000 tested, 0.78% active | rescue of ATP level, % at 7.49 µM | ATP luminescence, 48 h; scaled: DMSO 0, geranylgeraniol control 100 | AID 602340;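 active means mean ATP rescue above about 67%, or every replicate alone reaching that limit, limit read from the data, passing the limit was not always enough; inconclusive means no clear call, values can overlap the other calls; inactive means mean under the limit and some replicate under it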;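 further: myotubes were challenged with 10 µM simvastatin during compound exposure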
esBAF inh – inhibitors of esBAF chromatin remodeling in mouse ES cells. AID 602393. Bmi1-luciferase knock-in reporter, 24 h; 100% = twice the neutral-well signal. reporter increase, % at 12.5 µM. 350,000 tested, 2% active; in the data active means activation above about 40%; inconclusive means no clear call, values can overlap the other calls;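 further: a rise in the Bmi1 reporter signal indicates esBAF inhibition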
A number is an active result; i = inactive; ? = inconclusive; nt = no result given.

SMILES	MITF TRPM1 HTS	Wnt act	C2C12 statin	esBAF inh
CC(/C=N/NC(=O)c1sc(N)nc1C)=C\c1ccccc1	120.0	?	nt	nt
O=c1c2ccccc2nnn1COc1cccc(Cl)c1	i	i	i	59
N#Cc1ccccc1NC(=O)c1ccc2c(Cl)c3c(nc2c1)CCCC3	i	nt	i	80
CSc1ccccc1OCc1cc(C(=O)N2CCCC(C)C2)no1 (stereo unspecified)	158.6	50.7	i	61.8
Cn1c(=O)c(C(=O)NCC2CCCO2)c(O)c2ccccc21 (stereo unspecified)	i	39	i	?
CN(C)CCCNc1oc(-c2ccc(Cl)cc2)nc1C#N	i	nt	i	i
COc1cc2c(cc1OC)CN(c1ncccc1[N+](=O)[O-])CC2	92.8	i	i	?
Cc1ccc(S(=O)(=O)Nc2cccc3c2O[C@@H](CN(C)C(=O)Nc2ccc4c(c2)OCO4)[C@@H](C)CN([C@@H](C)CO)C3=O)cc1	nt	nt	i	73
O=C(COc1ccc2ccccc2c1)N1CCN(c2ccccc2)CC1	i	i	i	i
Nc1ccc(Nc2nc(-c3ccncc3)cs2)cc1	120.2	i	i	i
CCCN(C)C[C@H]1Oc2cc(C#CCOC)ccc2S(=O)(=O)N([C@H](C)CO)C[C@H]1C	nt	nt	i	i
O=C(NCCCCNC(=O)c1cccnc1)c1cccnc1	nt	nt	i	i
Cc1cccc(NCCNc2cccc(C)c2)c1	i	i	113	i
CCCCc1ccc(NC(=S)Nc2cccnc2)cc1	i	i	nt	nt
O=[N+]([O-])c1ccccc1COc1ccc(Cl)c2cccnc12	i	41	i	i
Cc1cccc(S(=O)(=O)N(C)C[C@@H]2OCc3cnnn3CCCC(=O)N([C@@H](C)CO)C[C@H]2C)c1	nt	nt	i	i
Cc1ccccc1C(=O)NCc1nnc(SCC(=O)N2CCN(c3ccccc3)CC2)n1C	i	i	100.8	i
O=C(COc1ccccc1Cl)NC(=O)NC1CCCC1	97	nt	i	i
COc1ccc(CCc2ccc3cc(OC)ccc3n2)cc1	i	i	i	i
COc1ccc(-c2noc(Cc3cccs3)n2)cc1	118.6	i	92.8	54.6
Cc1cccc(N2C(=O)CSC2c2cccnc2)c1 (stereo unspecified)	i	i	i	i
Cc1ccc(S(=O)(=O)N[C@@H]2CC[C@@H](CCNS(=O)(=O)Cc3ccccc3)O[C@H]2CO)cc1	nt	nt	i	i
Cc1ccc(S(=O)(=O)N[C@H]2C=C[C@@H](CC(=O)NCCCN(C)C)O[C@H]2CO)cc1	nt	nt	i	i
O=C(NCc1ccc(Cl)cc1)C(=O)c1cn(CC(=O)N2CCOCC2)c2ccccc12	i	i	i	i
C[C@H]1CN([C@@H](C)CO)C(=O)c2cc(NC(=O)C3CC3)ccc2O[C@H]1CN(C)C(=O)Nc1cccc2ccccc12	nt	nt	i	i
SMILES	MITF TRPM1 HTS	Wnt act	C2C12 statin	esBAF inh
Cc1ccc(S(=O)(=O)N(C)C[C@H]2Oc3c(NC(=O)Nc4ccc(F)cc4)cccc3C(=O)N([C@H](C)CO)C[C@H]2C)cc1	nt	nt	i	i
CCOc1cc(/C=C/c2nc3ccccc3c(=O)[nH]2)ccc1O	i	i	i	71
Cc1nc(-c2ccc(Cl)cc2)sc1C1(C)CC(c2ccc(Cl)cc2)=NO1 (stereo unspecified)	i	i	i	i
c1ccc(N2CCN(c3cnccn3)CC2)nc1	nt	nt	nt	i
O=C1C2C3C=CC(O3)C2C(=O)N1N=Cc1cccc2ccccc12 (stereo unspecified)	i	i	i	46
CSCC(=O)N1CCc2ccc(NC(=O)c3ccccc3Cl)cc2C1	i	i	i	66
C[C@@H]1CN([C@H](C)CO)C(=O)Cc2cc(NC(=O)Cn3cnnn3)ccc2O[C@H]1CN(C)Cc1ccc(C(=O)Nc2ccccc2N)cc1	nt	nt	i	i
CCCCCn1cnc2c(sc3nc4c(cc32)CSC(C)(C)C4)c1=O	94.1	nt	i	i
O=C(OCc1nc2ccccc2s1)C1CCN(S(=O)(=O)c2cccs2)CC1	i	43.9	i	56.4
O=C(CCS(=O)(=O)c1ccccc1)NCCS(=O)(=O)c1ccccc1	i	i	nt	nt
Cc1noc(C)c1NC(=O)Nc1ccc2c(c1)C(=O)N([C@@H](C)CO)C[C@@H](C)[C@H](CN(C)Cc1ccc(C(=O)O)cc1)O2	nt	nt	i	i
O=C(Nc1ccccc1Cl)c1ccc2nccnc2c1	103.4	i	i	i
CC(C)C(=O)Nc1nc(-c2ccc([N+](=O)[O-])cc2)cs1	i	i	nt	nt
N/C(=N\OC(=O)c1ccc(Br)cc1)c1ccccc1	i	nt	i	i
O=C(Nc1ccccc1)c1nnn(Cc2ccccc2)c1NC(=O)C(F)(F)F	nt	i	i	56

Source: PubChem (Broad Institute)
